Measurements from PubChem BioAssay AID527 (NMMLSC, 2006).
Screen size: about 24,000 compounds; about 65 (0.3%) were called active.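 How the source made its calls: active means share of bacteria positive for the green fluorescent reporter and its mean brightness both inhibited by 50% or more; inactive means the rest, inconclusive results apart.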 Only a selection was taken, and actives are over-represented in it overall.

Assay: blockers of AIP-driven agr signalling in S. aureus – RNAIII-GFP reporter, flow cytometry, primary screen (AID 527);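 further: 0% = AIP-stimulated control and 100% = unstimulated bacteria without AIP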
Conditions: S. aureus RN6390 RNAIII-GFP reporter, AIP-induced, flow cytometry 3 h, at 2 µM, stronger effect = higher value
[1] = measured here: inhibition of GFP MFI

SMILES | inhibition | inhibition [1] [%]
Cc1ccccc1CN1CCN(C(=O)c2cccc(F)c2)CC1 | -0.2% (inactive) | -10.6
CCOc1ccc(CNC(=O)C2CCC(=O)N2C2CCCC2)cc1OC (centres undefined) | 3.8% (inactive) | 11.6
COc1ccccc1N1CCN(C(=O)c2cc(-c3ccc(Cl)c(Cl)c3)on2)CC1 | 0.6% (inactive) | 12
CC(C)N1C(=O)C2C(C(=O)NC3CCCCC3)C3C=CC2(O3)C1C(=O)NC1CCCC1 (centres undefined) | -2.6% (inactive) | -16.1
Cc1ccc(S(=O)(=O)N2C3C=CC(C3)C2C(=O)O)cc1 (centres undefined) | -5.7% (inactive) | -28.5
Cc1nc(NC(=O)CCC(=O)O)sc1C(=O)N(C)C | -4.1% (inactive) | -15.4
COCCCNC(=O)c1ccc2c(c1)ncn2-c1ccccc1OC | -3.4% (inactive) | -5.1
O=C(CN1CCN(S(=O)(=O)c2ccc(F)cc2)CC1)Nc1ccccc1F | 11.5% (inactive) | 16.5
CC1CN(C(=O)c2ccc3c(c2)OCO3)OC(c2ccccc2)O1 (centres undefined) | 6% (inactive) | 10.1
CC(C)(C)c1ccc(C(=O)NCCC(=O)NCc2ccco2)cc1 | -2.6% (inactive) | 1.1
CCCNC(=O)Nc1ccccc1C(=O)Nc1ccc(OC)cc1 | 1.7% (inactive) | 13.6
CC(c1ccco1)N(C(=O)c1ccc(S(=O)(=O)N2CCCCC2)cc1)c1ccccn1 (centres undefined) | -0.6% (inactive) | 4.5
CSc1ccc(NC(=O)N2CC(C)OC(C)C2)cc1 (centres undefined) | 0% (inactive) | 1.1
O=C(C(Cc1ccccc1)n1cccc1)N1CCN(C2CCCCC2)CC1 (centres undefined) | -0.8% (inactive) | -1.7
COc1cccc(N2C(=O)C3CCCN3C2c2ccc(F)cc2)c1 (centres undefined) | -4.7% (inactive) | -8.4
COc1cccc(OCC(O)CN2CCN(CCO)CC2)c1 (centres undefined) | -2% (inactive) | -8.9
COC(=O)CN(c1nc(C)c(Cl)c(OC)n1)S(=O)(=O)c1ccc(C)cc1 | -3.6% (inactive) | -2.5
COCCCNC(=O)CSc1nc2ccc(N3CCOCC3)cc2c(=O)n1CCc1ccccc1 | 10.2% (inactive) | 33.4
CC(C)CCNC(=O)CCNS(=O)(=O)c1ccc(Cl)cc1 | 2.3% (inactive) | 8
COc1ccc(-c2noc(COc3ccc(Cl)c(C)c3)n2)cc1 | 0.3% (inactive) | -1.9
Cn1c(=O)[nH]c(=O)c2c1nc(NCCCn1ccnc1)n2Cc1cccc(Br)c1 | -0.5% (inactive) | -1.6

SMILES | inhibition | inhibition [1] [%]
Cc1ccc(C(c2sc3nc(C)nn3c2O)N2CCN(c3ccc(F)cc3)CC2)cc1 (centres undefined) | 1.8% (inactive) | -4.2
O=C(c1ccco1)N1CCN(C(=O)c2ccc(COc3ccc(F)cc3)o2)CC1 | 2.8% (inactive) | 8
CC(=O)NC(Cc1ccc(F)cc1)C(=O)O (centres undefined) | -5.3% (inactive) | -7.6
CCOC(=O)CSc1nnc(CNC(=O)c2cccs2)n1-c1cc(OC)ccc1OC | 1.2% (inactive) | 29.5
CN(C(=O)C1CCOC1)c1nnc(-c2cccnc2)s1 (centres undefined) | -2.1% (inactive) | 1.3
Cc1cccc(C)c1NC(=O)N1CC=C(n2c(=O)[nH]c3ccccc32)CC1 | 8.3% (inactive) | 17.1
Cc1cccc(C2c3c(n(C)c(=O)n(C)c3=O)N=C3c4ccccc4C(=O)C32)c1 (centres undefined) | 1.5% (inactive) | 20.3
CCN(c1ccc2c(c1)OCO2)S(=O)(=O)c1cc(Br)cc2c1N(C(=O)C1CC1)CC2 | -0.3% (inactive) | 5.6
Cc1nn(-c2ccccc2)c2c1C(=O)NC(=O)C(C)(C)C2 | 4.5% (inactive) | 27.5
CS(=O)(=O)N(Cc1nc2sc3c(c2c(=O)[nH]1)CCCC3)C1CCCCC1 | 0.3% (inactive) | -0.2
N#CCCn1cnc2ccccc21 | 2.1% (inactive) | 38.9
Cc1cccc(CC(=O)Nc2c3c(nn2-c2cccc(Cl)c2)CS(=O)C3)c1 (centres undefined) | 1.2% (inactive) | 3.3
Cc1ccc(-c2nc(CS(=O)CC(=O)N3CCN(c4ncccn4)CC3)c(C)o2)cc1 (centres undefined) | -2.1% (inactive) | -1.4
COc1ccc(NC(=O)c2c(SC)nsc2SC)cc1 | 67.4% (active) | 74.3
CCn1cc(C(=O)NCC2CCCO2)c(=O)c2cc(S(=O)(=O)N3CCCCC3)ccc21 (centres undefined) | -8.4% (inactive) | -14.4
O=C(CN1CCOCC1)N1CCCc2c1c(=O)oc1ccc(OCc3ccccc3)cc21 | 7.9% (inactive) | 27.4
CCOc1ccc(Cn2nnc(C(=O)Nc3ccc(OC)cc3OC)c2N)cc1 | -0.3% (inactive) | -4.3
CCCCN=C(N)/C(C(=O)OCC)=C(\O)c1ccc(OC)cc1 | 0.5% (inactive) | 11.9
O=C(Nc1nccs1)C1CCCN1S(=O)(=O)c1cccc2cccnc12 (centres undefined) | 10.8% (inactive) | 6.8
C=CCn1c2ccccc2c2nnc(SC(CC)C(=O)Nc3nc(C)c(C(=O)OCC)s3)nc21 (centres undefined) | 28.9% (inactive) | 48.3
COc1cccc(OC)c1OCCN1CCN(C(=O)c2ccco2)CC1 | -1% (inactive) | 4.2

SMILES | inhibition | inhibition [1] [%]
COc1ccccc1C(=O)N1CCN=C1SCc1cccnc1 | -1.3% (inactive) | -5.4
CCOc1ccc(-c2cn(S(=O)(=O)c3cccc4nsnc34)nc2N)cc1 | 2.7% (inactive) | 26.8
COc1ccc(Cl)cc1S(=O)(=O)N1CCN(CC(=O)C(C)(C)C)CC1 | -2.8% (inactive) | -8.9
Cc1cc(NC(=O)CSc2nnc(-c3ccc(Cl)s3)o2)no1 | -5.9% (inactive) | -26.8
Cc1onc(-c2ccccc2)c1C(=O)N1CCOCC1 | 0% (inactive) | 3.7
NC(=O)C1(N2CCCCC2)CCN(C(=O)c2ccc(C#Cc3ccccc3)o2)CC1 | 14.7% (inactive) | 41.9
O=C(c1ccccc1)c1ccc2nc(N3CCCCC3)c3nncn3c2c1 | -1.8% (inactive) | -34.9
O=C(CN1C(=O)CCS(=O)(=O)c2ccccc21)NCc1ccc(F)cc1 | -1.6% (inactive) | -8.2
C=CCOc1ccc(/C=N/n2cncn2)cc1OC | 0.5% (inactive) | -15.3
CCCCC(=O)Nc1cc(C)c2c(=O)oc3ccccc3c2n1 | 43.3% (inactive) | 69.9
COC(=O)c1ccc(CN(c2ccccc2OC)S(=O)(=O)c2cccs2)o1 | -0.8% (inactive) | -15.8
Cc1ccc(NC2=NC(c3ccccc3)n3c(nc(C)cc3=O)N2)cc1 (centres undefined) | -2.1% (inactive) | -6.2
C=CCSc1nc2c(c(=O)[nH]1)C(C(C)C)C(C#N)=C(N)O2 (centres undefined) | 2.6% (inactive) | 27.2
COc1ccc(C2OC(=O)CC2C(=O)NC(C)C)cc1 (centres undefined) | -1% (inactive) | -15.8
CCN(CC)S(=O)(=O)c1ccc2[nH]cc(C(=O)NCCc3ccccc3)c(=O)c2c1 | -0.1% (inactive) | -2.7
CCOC(=O)N1CCN(C(=O)c2ccc3nc4cc(Cl)ccc4c(=O)n3c2)CC1 | 0.6% (inactive) | 4.6
CCCCN(CC)C(=O)CN(C)S(=O)(=O)c1cccc2nsnc12 | -1.2% (inactive) | -4.3
CCn1cc(C(=O)N2CC=C(c3ccccc3)CC2)c(=O)c2ccc(C)nc21 | 17.2% (inactive) | 30.6
Cc1cccn2c(=O)c3cc(C(=O)NCc4ccccn4)n(C)c3nc12 | -3.5% (inactive) | -9.7
CC1CCCCC1NC(=O)CCS(=O)(=O)c1cccc2nonc12 (centres undefined) | 4% (inactive) | 22.1
Cc1ccc(NC(=O)CSc2nnc(-c3cnccn3)n2Cc2ccco2)cc1C | -0.7% (inactive) | -6.3

SMILES | inhibition | inhibition [1] [%]
CCCS(=O)(=O)N1CCCC(C(=O)N2CCN(c3ccccc3)CC2)C1 (centres undefined) | -1% (inactive) | -6.2
O=C(CSc1nnc(-c2c[nH]c3ccccc23)n1-c1ccc(F)cc1)NCc1ccco1 | -0.1% (inactive) | 3.9
CCOCCCN1C(=O)CN(C2CCCCC2)C(=O)C1c1ccc(OCC)c(OC)c1 (centres undefined) | 0.8% (inactive) | 4.3
O=C(NCc1ccco1)C1CCCN(S(=O)(=O)c2cnc[nH]2)C1 (centres undefined) | 3.6% (inactive) | 9.1
COc1ccc(OC)c(NC(=O)CCN2CCC(C)CC2)c1 | -0.7% (inactive) | -21.9
C=CCSc1nnc(Cn2c(=O)sc3ccccc32)n1C | 24.2% (inactive) | 43.3
O=C(NCCCN1CCN(C2CCCCC2)CC1)Nc1ccccc1C(F)(F)F | -9.7% (inactive) | -13.2
O=C(Nc1ccncc1)c1cc2ccccc2o1 | 0% (inactive) | 2.6
COC(=O)c1cc(C(=O)OC)cc(N2C(=O)CC(N3CCN(c4ccccc4)CC3)C2=O)c1 (centres undefined) | 5.6% (inactive) | 38.5
COc1cccc(N2CCN(C3CC(=O)N(c4ccc(Cl)cc4)C3=O)CC2)c1 (centres undefined) | -2.7% (inactive) | -50.4
O=C(CCn1c(=O)[nH]c2ccccc2c1=O)NCCCN1CCN(c2cccc(Cl)c2)CC1 | -4.8% (inactive) | -25.8
Cn1c(COc2ccc(Cl)cc2)nc2ccccc2c1=O | -6.8% (inactive) | -42.8
CCOc1cc(/C=N/n2cnnc2)c(Br)cc1O | -1.6% (inactive) | -8.8
Cc1cccc(C(=O)OCC(=O)Nc2sc3c(c2C#N)CCC3)c1 | 0% (inactive) | -2
CC(=O)NCC(=O)N(C)C(C(=O)Nc1ccc2c(c1)OCCO2)c1ccccc1 (centres undefined) | 0.7% (inactive) | 7.7
Cc1cc(Cl)c(S(=O)(=O)Nc2ccc3c(c2)OCCO3)cc1OCC(N)=O | -0.7% (inactive) | -17.3
COc1ccc(OC)c(C2N(c3ccccn3)C(=O)C3CCCN32)c1 (centres undefined) | -2.2% (inactive) | -7.1
COc1cccc(N(C(=O)c2ccn[nH]2)C2(C(=O)Nc3c(C)cccc3C)CCCCC2)c1 | 5.5% (inactive) | -8
Cc1cc(Nc2cccc(C)c2C)n2ncnc2n1 | 0% (inactive) | 1.4
